PubChem BioAssay (NCATS)
Records with an inconclusive call do not appear. The source made the active and inactive calls. Unless noted, the call rests on the fitted dose curve; in most records, active means well fitted curve in the direction sought with a large enough effect; inconclusive means small, poorly fitted or top-dose-only effect, or another doubt; inactive means no such curve, though single readings can be large; an effect the other way counts as inactive or inconclusive.

Tests used:
[1] = target: Cytochrome P450 3A4 (Homo sapiens) (UniProt P08684); experiment: qHTS Assay for Inhibitors and Substrates of Cytochrome P450 3A4 (AID 884); further: nearly all actives have a fitted effect of over 50% in size; further: potency means the concentration at half of the fitted maximal effect; on activity change, negative = inhibition: on the % scale 0 is the no-effect control and ±100 the full control effect
In short: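 20 nM human CYP3A4 with 25 uM Luciferin-PPXE (at KM) in 200 mM KPO4, preincubated 10 min with compound; NADPH regeneration started a 60 min RT reaction. Luciferin detected by luminescence, normalized to 57 uM ketoconazole as full inhibition.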

[2] = Confirmation and Secondary Assay for Modulators of Hemoglobin Beta Chain Splicing at IVS2 654 locus (AID 910);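 further: per-well total GFP intensity by laser scanning cytometry after 2-day treatment; % of control where 0% means no effect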
In short: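 HeLa cells stably carrying EGFP interrupted by mutant beta-globin IVS2-654 intron (CMV-driven) were treated with compound for 2 days at 37C; corrected splicing was scored as total peak GFP intensity per well (488 nm excitation, 500-520 nm emission).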

[3] = Confirmation and Secondary Assay for Modulators of Hemoglobin Beta Chain Splicing at IVS2 705 locus (AID 930);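 further: HeLa cells stably expressing the EGFP-705 splicing reporter; % of control where 0% means no effect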
In short: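 Restored EGFP fluorescence after 2-day compound exposure reports splicing correction in IVS2-705 EGFP reporter HeLa cells; positive control was 500 nM splice-blocking PNA oligo. Signal measured as well total peak GFP intensity (488 nm excitation).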

[4] = qHTS Assay for Lipid Storage Modulators (AID 1519; calls by dose curve; on activity change, negative = inhibition: on the % scale 0 is the no-effect control and ±100 the full control effect); conditions: Drosophila S3 cells, BODIPY lipid droplet/cell ratio, laser cytometry, cells loaded with oleic acid; for activity change, negative = inhibition: at 57.5 µM (top of the series)
In short: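 Cells seeded at 5,000 per well were treated with compounds over a concentration series and loaded with oleic acid (400 uM, as added). Lipid droplet fluorescence (488 nm excitation, 500-530 nm channel) was read by laser-scanning cytometry and normalized to 20 uM Triacsin C.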

[5] = target: Cytochrome P450 3A4 (Homo sapiens) (UniProt P08684); experiment: qHTS Assay for Activators of Cytochrome P450 3A4 (AID 885); further: nearly all actives have a fitted effect of over 65% in size
In short: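 Human CYP3A4 (20 nM) with Luciferin-PPXE at 25 uM (its KM) in 200 mM KPO4; 10 min compound preincubation, then NADPH regeneration and 60 min reaction at RT. Luciferin read by luminescence; normalized to 57 uM ketoconazole full inhibition.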

[6] = target: Cytochrome P450 2D6 (Homo sapiens) (UniProt P10635); experiment: Cytochrome P450 family 2 subfamily D member 6 (CYP2D6) small molecule antagonists: luciferase biochemical (cell-free) qHTS assay (AID 1645840; active means well fitted curve in the direction sought with a large enough effect in the repeat runs; an effect the other way counts as inactive or inconclusive; further: on the % scale 0 is the no-effect control and ±100 the full control effect; nearly all actives have a fitted effect of over 55% in size)
In short: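 P450-Glo luminescent screen: recombinant CYP2D6 enzyme–proluciferin substrate mix preincubated with compound 10 min at room temperature, then NADPH regeneration added for 1 h at room temperature. Detection reagent added for 20 min; luciferin light read as relative luminescence units.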

[7] = measured here: cell count channel max response
[8] = measured here: lipid channel max response

Sequence of Cytochrome P450 3A4 (Homo sapiens) (P08684 whole entry, looked up): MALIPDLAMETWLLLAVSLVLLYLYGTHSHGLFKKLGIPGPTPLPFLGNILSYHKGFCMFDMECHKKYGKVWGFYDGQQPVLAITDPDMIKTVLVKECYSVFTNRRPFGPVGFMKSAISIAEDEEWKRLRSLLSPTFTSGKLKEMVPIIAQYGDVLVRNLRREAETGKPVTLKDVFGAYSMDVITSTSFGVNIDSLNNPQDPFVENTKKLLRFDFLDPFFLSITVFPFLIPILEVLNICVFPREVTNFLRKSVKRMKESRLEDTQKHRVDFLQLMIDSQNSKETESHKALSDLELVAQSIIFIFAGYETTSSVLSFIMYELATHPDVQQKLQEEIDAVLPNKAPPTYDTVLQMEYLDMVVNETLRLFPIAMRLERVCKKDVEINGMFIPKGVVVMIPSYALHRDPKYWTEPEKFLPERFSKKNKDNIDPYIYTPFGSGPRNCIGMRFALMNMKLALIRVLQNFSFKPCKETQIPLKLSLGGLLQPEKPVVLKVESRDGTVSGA
Sequence of Cytochrome P450 2D6 (Homo sapiens) (P10635 whole entry, looked up): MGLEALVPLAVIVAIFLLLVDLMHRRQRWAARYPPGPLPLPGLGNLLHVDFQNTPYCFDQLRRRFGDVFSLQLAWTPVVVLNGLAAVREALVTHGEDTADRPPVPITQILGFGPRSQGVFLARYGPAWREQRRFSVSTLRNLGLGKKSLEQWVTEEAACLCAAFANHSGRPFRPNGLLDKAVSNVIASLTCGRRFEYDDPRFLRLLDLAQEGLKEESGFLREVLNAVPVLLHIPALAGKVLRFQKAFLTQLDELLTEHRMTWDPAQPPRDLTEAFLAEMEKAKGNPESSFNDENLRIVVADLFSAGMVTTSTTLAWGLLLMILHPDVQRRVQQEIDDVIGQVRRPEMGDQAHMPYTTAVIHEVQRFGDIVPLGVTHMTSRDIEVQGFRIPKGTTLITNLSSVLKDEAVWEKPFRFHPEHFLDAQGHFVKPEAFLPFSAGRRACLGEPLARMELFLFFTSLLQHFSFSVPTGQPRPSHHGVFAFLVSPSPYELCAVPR

Compound	Potency [1]	Potency [2]	Potency [3]	activity change, negative = inhibition [4]	max response [4, 7]	max response [4, 8]	Potency [5]	Potency [6]
NC(CO)Cc1ccccc1 (centres undefined)	inactive	inactive	inactive	8.6% (inactive)	17.3%	29%	–	–
CNC1[C@@H](O)C(OC2C(N)C[C@H](N)[C@@H](O[C@@H]3OC(C(C)O)C(O)C(O)C3N)C2O)OC[C@]1(C)O (some centres undefined)	20 µM (active)	inactive	inactive	8.52% (inactive)	15%	24.5%	–	–
CN1C2CC(OC(=O)C(CO)c3ccccc3)CC1C(O)C2 (centres undefined)	inactive	inactive	inactive	5.64% (inactive)	7.52%	14.4%	–	–
CC(=O)OC1CC[C@@]2(C)C3CC[C@]4(C)C(=O)CCC4C3CC[C@H]2C1 (some centres undefined)	inactive	inactive	inactive	-0.903% (inactive)	-8.94%	-14.8%	–	–
C/C=C(\C)C(=O)OC1CC(OC(C)=O)[C@@]2(C(=O)OC)COC3C2[C@@]12CO[C@](O)(C(=O)OC)C2[C@](C)(C12OC1(C)C1CC2OC2OC=C[C@]21O)C3O (some centres undefined)	12.6 µM (active)	inactive	inactive	-3.34% (inactive)	-9.57%	-10.6%	inactive	–
CN(C)[C@@H]1C(=O)C(C(N)=O)C(=O)[C@@]2(O)C(=O)C3C(=O)c4c(O)ccc(Cl)c4[C@@](C)(O)C3C[C@@H]12 (some centres undefined)	–	–	–	–	–	–	–	inactive
NC(=NCCCC(N)C(=O)O)N[N+](=O)[O-] (centres undefined)	–	inactive	inactive	0.218% (inactive)	-5.56%	-2.81%	–	–
C=CCC1(CC(C)C)C(=O)NC(=O)NC1=O	–	–	–	–	–	–	–	inactive
C=C(C)C1CNC(C(=O)O)C1CC(=O)O (centres undefined)	inactive	inactive	–	6.75% (inactive)	5.93%	13%	–	–
CN1CCCCC1c1ccc(-c2cccnc2)nc1 (centres undefined)	–	inactive	inactive	6.38% (inactive)	12.4%	21.9%	inactive	–
